Measurements reported in PubChem BioAssay (NCATS).
Results filed as inconclusive are left out. A number with no mark means an inactive call. Activity calls are given as the source filed them. The call rests on the fitted dose curve.

Test: Primary qHTS for inhibitors of SARS-S pseudo-typed particle cell entry (AID 1479145); further: nearly all actives have a fitted effect of over 45% in size
Conditions: SARS-S pseudotyped particle cell entry, luciferase reporter; series mostly up to 57.1 µM; activity change, negative = inhibition: at the top concentration
On the % scale 0 is the no-effect control and ±100 the full control effect.

First: O=C1c2cccc(O)c2C(=O)c2c(O)cccc21
Second: O=C(O)COC(=O)Cc1ccccc1Nc1c(Cl)cccc1Cl
The “activity change, negative = inhibition” value of the first is higher: -8.71% for the first, -17.3% for the second.

Compared with `CN1CCCN=C1/C=C/c1cccs1`, `CCNC(=O)NCCCOc1cccc(CN2CCCCC2)c1` is higher in “activity change, negative = inhibition” value: -15.3% for the first, 4.21% for the second.

Going from `CC(C)c1cc2c(cc1S(=O)(=O)O)[C@@]1(C)CCC[C@@](C)(C(=O)O)[C@@H]1CC2` to `CCOC(=O)OC(C)OC(=O)[C@@H]1N2C(=O)[C@@H](NC(=O)[C@H](N)c3ccccc3)[C@H]2SC1(C)C` (some centres undefined), the “activity change, negative = inhibition” value rises from -25.2% to 1.9%.

Compared with `Oc1ccc(CCNCCCCCCNCCc2ccccc2)cc1O`, `Oc1ccc(C(O)CNCCCCCCNCC(O)c2ccc(O)c(O)c2)cc1O` (centres undefined) is lower in “activity change, negative = inhibition” value: -14.6% for the first, -32% for the second.

First: Cn1c(=O)c2c(ncn2C)n(C)c1=O
Second: CCCSS/C(CCO)=C(\C)N(C=O)Cc1cnc(C)nc1N
The “activity change, negative = inhibition” value of the first is lower: -39% for the first, -28.7% for the second.

Compared with `N[C@H](Cc1c[nH]c2ccccc12)C(=O)O`, `C=Cc1c(C)c2cc3[nH]c(cc4nc(cc5nc(cc1[nH]2)C(C)=C5CCC(=O)O)C(CCC(=O)O)=C4C)c(C)c3C=C` is higher in “activity change, negative = inhibition” value: -22.8% for the first, -8.4% for the second.

First: CCCCCC1Nc2cc(C(F)(F)F)c(S(N)(=O)=O)cc2S(=O)(=O)N1 (centres undefined)
Second: CCCCN(CCN(CCCC)C(=O)N1CCOCC1)C(=O)N1CCOCC1
The “activity change, negative = inhibition” value of the first is higher: -3.59% for the first, -12.3% for the second.

For `Cc1ccc(C(=O)Oc2ccc(C(O)CNC(C)(C)C)cc2OC(=O)c2ccc(C)cc2)cc1` (centres undefined), the “outcome” value was “inactive”.
For `CCOc1ccc(NC(C)=O)cc1`, the “outcome” value was “inactive”.
For `CCOC(=O)n1ccn(C)c1=S`, the “outcome” value was “inactive”.
With `CCN1CCN(c2cc(-c3ccc(F)cc3)c3c(n2)CCCCCC3)CC1` the “outcome” value was “inactive [at 26.4 µM]”.

For `O=C(O)c1cn(-c2ccc(F)cc2)c2cc(N3CCNCC3)c(F)cc2c1=O`, the “activity change, negative = inhibition” value was -18.8% [at 26.4 µM].
